Data: paper PMC7862700, “An all-to-all approach to the identification of sequence-specific readers for epigenetic DNA modifications on cytosine”

Tests used:
Experiment in all cases: DAPPL (digital affinity profiling via proximity ligation, sequencing); 10 mM Tris-HCl pH 7.5, 50 mM NaCl, 1 mM DTT, 4% glycerol, room temperature, 30 min; GST-TFs on glutathione beads, 16-mer random dsDNA library, 0.1% formaldehyde crosslink after washing; high values mean tight binding
Details in all cases: protein: recombinant; tags: N-terminal GST; dsDNA, one strand shown
[1] = target: T1, FLI1 (Homo sapiens, UniProt Q01543 1-452)
T1 sequence: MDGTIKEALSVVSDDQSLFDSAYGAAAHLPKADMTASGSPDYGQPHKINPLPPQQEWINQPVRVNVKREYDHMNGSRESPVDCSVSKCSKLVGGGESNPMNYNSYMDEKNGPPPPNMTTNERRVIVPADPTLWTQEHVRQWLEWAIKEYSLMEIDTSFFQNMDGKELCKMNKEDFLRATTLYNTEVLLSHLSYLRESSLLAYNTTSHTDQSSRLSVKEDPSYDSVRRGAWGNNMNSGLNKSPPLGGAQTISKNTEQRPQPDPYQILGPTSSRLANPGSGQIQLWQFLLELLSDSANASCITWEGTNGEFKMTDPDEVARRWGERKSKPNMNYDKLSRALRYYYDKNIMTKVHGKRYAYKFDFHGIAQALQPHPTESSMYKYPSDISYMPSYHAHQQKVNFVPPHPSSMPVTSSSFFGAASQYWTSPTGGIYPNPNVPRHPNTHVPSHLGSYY
Outline: (§1)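 Human transcription factors were made in yeast as GST fusions, captured on glutathione beads and barcoded with DNA. With a tag-only sample included, the pool was incubated with 200 nmole of a random double-stranded 16-mer DNA library in Tris/NaCl/DTT/glycerol buffer at room temperature for 30 min, then crosslinked with 0.1% formaldehyde after washing, ligated by proximity, amplified and sequenced. For binding signal, each hexamer's read frequency for a factor is divided by its frequency for the tag-only sample.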

[2] = target: T2, ELK1 (Homo sapiens, UniProt P19419 1-428)
T2 sequence: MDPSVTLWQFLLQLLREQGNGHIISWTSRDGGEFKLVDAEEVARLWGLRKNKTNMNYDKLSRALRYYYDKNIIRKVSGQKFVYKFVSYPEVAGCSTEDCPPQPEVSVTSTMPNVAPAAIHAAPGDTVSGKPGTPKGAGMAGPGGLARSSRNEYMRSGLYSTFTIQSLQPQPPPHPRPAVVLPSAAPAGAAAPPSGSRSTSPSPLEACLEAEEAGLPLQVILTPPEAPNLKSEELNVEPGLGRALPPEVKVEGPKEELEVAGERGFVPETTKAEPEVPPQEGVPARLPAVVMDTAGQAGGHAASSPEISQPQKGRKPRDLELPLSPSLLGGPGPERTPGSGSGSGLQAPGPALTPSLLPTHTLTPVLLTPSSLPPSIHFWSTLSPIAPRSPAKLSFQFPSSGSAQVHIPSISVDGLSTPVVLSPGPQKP
Outline: as §1

[3] = target: T3, GABPA (Homo sapiens, UniProt Q06546 1-454)
T3 sequence: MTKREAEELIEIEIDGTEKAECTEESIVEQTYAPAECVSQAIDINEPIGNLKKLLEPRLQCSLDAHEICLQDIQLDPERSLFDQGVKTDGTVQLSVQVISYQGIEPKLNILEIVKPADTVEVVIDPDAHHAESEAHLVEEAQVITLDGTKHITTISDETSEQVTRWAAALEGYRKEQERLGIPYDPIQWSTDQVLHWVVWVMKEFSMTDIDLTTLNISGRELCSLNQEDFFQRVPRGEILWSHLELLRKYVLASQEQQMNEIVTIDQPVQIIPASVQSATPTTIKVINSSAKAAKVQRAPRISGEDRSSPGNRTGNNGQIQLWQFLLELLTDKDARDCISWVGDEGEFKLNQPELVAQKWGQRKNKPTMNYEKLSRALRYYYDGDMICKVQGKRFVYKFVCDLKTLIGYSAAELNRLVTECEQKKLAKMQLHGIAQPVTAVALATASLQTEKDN
Outline: as §1

[4] = target: T4, ERG (Homo sapiens, UniProt P11308 1-479)
T4 sequence: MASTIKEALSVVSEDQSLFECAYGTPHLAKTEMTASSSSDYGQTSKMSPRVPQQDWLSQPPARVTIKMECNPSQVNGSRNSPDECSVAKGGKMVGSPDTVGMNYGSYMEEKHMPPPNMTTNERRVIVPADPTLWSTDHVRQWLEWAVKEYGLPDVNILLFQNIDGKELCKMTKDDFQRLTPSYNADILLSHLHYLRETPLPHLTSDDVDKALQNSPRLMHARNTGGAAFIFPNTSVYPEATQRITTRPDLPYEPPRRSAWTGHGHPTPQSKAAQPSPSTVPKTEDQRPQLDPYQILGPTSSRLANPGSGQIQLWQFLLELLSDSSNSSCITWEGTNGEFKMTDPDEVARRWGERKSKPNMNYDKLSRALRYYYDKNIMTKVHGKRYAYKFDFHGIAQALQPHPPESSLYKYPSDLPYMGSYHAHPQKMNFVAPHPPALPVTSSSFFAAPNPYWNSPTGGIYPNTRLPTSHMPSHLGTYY
Outline: as §1

[5] = target: ELF1 (Homo sapiens, UniProt P32519 1-619)
Outline: as §1

[6] = target: T5, EHF (Homo sapiens, UniProt Q9NZC4 1-300)
T5 sequence: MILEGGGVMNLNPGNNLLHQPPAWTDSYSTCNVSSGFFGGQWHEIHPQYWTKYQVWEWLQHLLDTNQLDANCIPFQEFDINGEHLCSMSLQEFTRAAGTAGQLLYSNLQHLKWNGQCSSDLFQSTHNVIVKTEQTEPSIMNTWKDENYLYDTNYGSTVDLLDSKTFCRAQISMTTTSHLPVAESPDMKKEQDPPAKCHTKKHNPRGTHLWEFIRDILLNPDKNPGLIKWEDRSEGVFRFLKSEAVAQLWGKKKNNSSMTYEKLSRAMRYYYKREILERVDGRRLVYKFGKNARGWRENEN
Outline: as §1

[7] = target: SPI1 (Homo sapiens, UniProt P17947 1-270)
Outline: as §1

[8] = target: SPIB (Homo sapiens, UniProt Q01892 1-262)
Outline: as §1

[9] = target: T6, ELK3 (Homo sapiens, UniProt P41970 1-407)
T6 sequence: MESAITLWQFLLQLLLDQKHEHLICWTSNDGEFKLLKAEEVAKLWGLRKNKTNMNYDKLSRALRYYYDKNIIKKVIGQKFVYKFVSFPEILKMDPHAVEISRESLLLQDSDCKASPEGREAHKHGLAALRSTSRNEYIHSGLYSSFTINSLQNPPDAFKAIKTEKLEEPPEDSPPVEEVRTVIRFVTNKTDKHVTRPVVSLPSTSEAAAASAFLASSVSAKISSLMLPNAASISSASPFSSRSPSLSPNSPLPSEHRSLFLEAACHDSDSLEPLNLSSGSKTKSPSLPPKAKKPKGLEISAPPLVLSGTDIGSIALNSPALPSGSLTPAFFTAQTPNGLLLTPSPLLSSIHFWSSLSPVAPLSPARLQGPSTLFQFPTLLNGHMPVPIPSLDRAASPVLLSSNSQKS
Outline: as §1

ELF1, sequence (P32519 whole entry): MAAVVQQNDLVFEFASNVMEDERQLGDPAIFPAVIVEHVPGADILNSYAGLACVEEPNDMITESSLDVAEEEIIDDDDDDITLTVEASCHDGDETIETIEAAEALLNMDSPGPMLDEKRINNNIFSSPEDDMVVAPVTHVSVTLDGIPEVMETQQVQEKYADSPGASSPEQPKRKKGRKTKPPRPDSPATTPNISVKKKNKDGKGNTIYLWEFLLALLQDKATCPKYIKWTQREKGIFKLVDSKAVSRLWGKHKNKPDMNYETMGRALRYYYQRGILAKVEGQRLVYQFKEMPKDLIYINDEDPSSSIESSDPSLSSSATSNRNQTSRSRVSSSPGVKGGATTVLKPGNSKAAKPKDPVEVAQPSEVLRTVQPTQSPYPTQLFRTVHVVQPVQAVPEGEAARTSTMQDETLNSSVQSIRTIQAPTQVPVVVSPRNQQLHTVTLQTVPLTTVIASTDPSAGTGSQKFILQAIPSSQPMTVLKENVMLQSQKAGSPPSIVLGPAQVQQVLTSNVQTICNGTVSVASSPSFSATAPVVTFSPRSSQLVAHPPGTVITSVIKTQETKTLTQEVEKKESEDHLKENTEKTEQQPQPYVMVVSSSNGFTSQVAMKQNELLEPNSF
SPIB, sequence (Q01892 whole entry): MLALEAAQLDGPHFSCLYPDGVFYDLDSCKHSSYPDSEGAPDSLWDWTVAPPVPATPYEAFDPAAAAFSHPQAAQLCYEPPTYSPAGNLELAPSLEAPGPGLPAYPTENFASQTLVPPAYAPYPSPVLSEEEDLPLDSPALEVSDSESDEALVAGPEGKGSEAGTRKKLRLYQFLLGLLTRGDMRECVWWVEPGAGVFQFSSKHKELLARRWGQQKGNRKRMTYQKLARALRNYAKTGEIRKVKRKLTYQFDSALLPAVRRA

Sequence	binding signal [1]	binding signal [2]	binding signal [3]	binding signal [4]	binding signal [5]	binding signal [6]	binding signal [7]	binding signal [8]	binding signal [9]
CACTGT	1.12 fold enrichment (6-mer frequency, TF over GST control)	1.09 fold enrichment (6-mer frequency, TF over GST control)	1.17 fold enrichment (6-mer frequency, TF over GST control)	1.14 fold enrichment (6-mer frequency, TF over GST control)	1.16 fold enrichment (6-mer frequency, TF over GST control)	1.19 fold enrichment (6-mer frequency, TF over GST control)	1.11 fold enrichment (6-mer frequency, TF over GST control)	1.22 fold enrichment (6-mer frequency, TF over GST control)	1.03 fold enrichment (6-mer frequency, TF over GST control)
TGTTTG	1.52 fold enrichment (6-mer frequency, TF over GST control)	1.31 fold enrichment (6-mer frequency, TF over GST control)	1.32 fold enrichment (6-mer frequency, TF over GST control)	1.27 fold enrichment (6-mer frequency, TF over GST control)	1.22 fold enrichment (6-mer frequency, TF over GST control)	1.31 fold enrichment (6-mer frequency, TF over GST control)	1.29 fold enrichment (6-mer frequency, TF over GST control)	1.42 fold enrichment (6-mer frequency, TF over GST control)	1.29 fold enrichment (6-mer frequency, TF over GST control)
TCTTTT	1.46 fold enrichment (6-mer frequency, TF over GST control)	1.38 fold enrichment (6-mer frequency, TF over GST control)	1.45 fold enrichment (6-mer frequency, TF over GST control)	1.36 fold enrichment (6-mer frequency, TF over GST control)	1.47 fold enrichment (6-mer frequency, TF over GST control)	1.53 fold enrichment (6-mer frequency, TF over GST control)	2.09 fold enrichment (6-mer frequency, TF over GST control)	1.61 fold enrichment (6-mer frequency, TF over GST control)	1.51 fold enrichment (6-mer frequency, TF over GST control)
CACCCG	1.14 fold enrichment (6-mer frequency, TF over GST control)	1.24 fold enrichment (6-mer frequency, TF over GST control)	1.18 fold enrichment (6-mer frequency, TF over GST control)	1.21 fold enrichment (6-mer frequency, TF over GST control)	1.2 fold enrichment (6-mer frequency, TF over GST control)	1.2 fold enrichment (6-mer frequency, TF over GST control)	1.12 fold enrichment (6-mer frequency, TF over GST control)	1.28 fold enrichment (6-mer frequency, TF over GST control)	1.17 fold enrichment (6-mer frequency, TF over GST control)
GAAGCG	1.37 fold enrichment (6-mer frequency, TF over GST control)	1.24 fold enrichment (6-mer frequency, TF over GST control)	1.27 fold enrichment (6-mer frequency, TF over GST control)	1.42 fold enrichment (6-mer frequency, TF over GST control)	1.29 fold enrichment (6-mer frequency, TF over GST control)	1.53 fold enrichment (6-mer frequency, TF over GST control)	1.43 fold enrichment (6-mer frequency, TF over GST control)	1.28 fold enrichment (6-mer frequency, TF over GST control)	1.49 fold enrichment (6-mer frequency, TF over GST control)
CCCGGC	1.15 fold enrichment (6-mer frequency, TF over GST control)	1.25 fold enrichment (6-mer frequency, TF over GST control)	1.1 fold enrichment (6-mer frequency, TF over GST control)	1.15 fold enrichment (6-mer frequency, TF over GST control)	1.17 fold enrichment (6-mer frequency, TF over GST control)	1.06 fold enrichment (6-mer frequency, TF over GST control)	1.13 fold enrichment (6-mer frequency, TF over GST control)	1.13 fold enrichment (6-mer frequency, TF over GST control)	1.22 fold enrichment (6-mer frequency, TF over GST control)
CCGGCC	1.27 fold enrichment (6-mer frequency, TF over GST control)	1.27 fold enrichment (6-mer frequency, TF over GST control)	1.13 fold enrichment (6-mer frequency, TF over GST control)	1.18 fold enrichment (6-mer frequency, TF over GST control)	1.16 fold enrichment (6-mer frequency, TF over GST control)	1.1 fold enrichment (6-mer frequency, TF over GST control)	1.04 fold enrichment (6-mer frequency, TF over GST control)	1.18 fold enrichment (6-mer frequency, TF over GST control)	1.33 fold enrichment (6-mer frequency, TF over GST control)
CCTACA	1.35 fold enrichment (6-mer frequency, TF over GST control)	1.26 fold enrichment (6-mer frequency, TF over GST control)	1.33 fold enrichment (6-mer frequency, TF over GST control)	1.21 fold enrichment (6-mer frequency, TF over GST control)	1.19 fold enrichment (6-mer frequency, TF over GST control)	1.18 fold enrichment (6-mer frequency, TF over GST control)	1.16 fold enrichment (6-mer frequency, TF over GST control)	1.17 fold enrichment (6-mer frequency, TF over GST control)	1.19 fold enrichment (6-mer frequency, TF over GST control)
